# Only some compounds are listed: those with a hit (about 6.8% of all), similar ones and a draw of the others.
# Pf Dd2 growth: P. falciparum Dd2 growth inhibitors, primary screen, SYBR Green fluorescence, single dose replicates | 72 h; hits give low values | 2.3% of 94,000 active | activity change, % at 10 µM | AID 1159554, 2015; in the data active = activity change below about -80%
# C diff HTS: C. difficile growth inhibitors, primary screen, HTS; 0.25% of 86,000 active; Clostridium difficile clinical isolate growth, OD600, 24 h; hits give low values; growth activity, negative = inhibition, % at 16 µg/mL (by protocol);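 active = mean growth activity at or below -80% and every replicate also at or below -80%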
# Tcruzi prolif: T. cruzi intracellular proliferation inhibitors, primary screen, cell-based, beta-gal Tulahuen parasites, NIH3T3 host, luminescence; T. cruzi beta-gal in NIH3T3, GalScreen luminescence, 90 h; inhibition, % at 8.34 µM; 5.9% of 77,000 active; AID 624255, 2012;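 active = mean inhibition above about 93%, with at least 55% of replicates each passing it, limit read from the data, passing the limit was not always enough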
# Numbers stand for hits; 0 = inactive; ? = inconclusive; - = not tested or not shown; ! = a repeat was not active.
SMILES,Pf Dd2 growth,C diff HTS,Tcruzi prolif
O=C(C1CC1)N1CC(=O)N2[C@H](CO)[C@@H](c3ccc(C#CC4CCCC4)cc3)[C@H]2C1,0,0,-
C[C@H](CO)N1C[C@H](C)[C@@H](CN(C)Cc2ccc3c(c2)OCO3)Oc2ccc(NC(=O)Nc3cccc4ccccc34)cc2C1=O,0,0,0
Cc1ccccc1S(=O)(=O)N1CC[C@@H]2[C@@H](CO)Nc3ccc(-c4ccccc4)cc3[C@@H]21,0,0,0
C[C@H]1CN([C@@H](C)CO)C(=O)c2cc(NC(=O)CCC(F)(F)F)ccc2O[C@@H]1CN(C)Cc1ccc(C(=O)Nc2ccccc2N)cc1,-85.8,0,-
Cc1noc(C)c1NC(=O)N(C)C[C@H]1Oc2ccc(NS(=O)(=O)c3cccs3)cc2CC(=O)N([C@@H](C)CO)C[C@@H]1C,0,0,0
CC(C)CC#Cc1cnc2c(c1)C(=O)N([C@H](C)CO)C[C@H](C)[C@@H](CN(C)S(C)(=O)=O)O2,0,0,0
C[C@H]1CN([C@@H](C)CO)C(=O)c2cccc(NC(=O)NC3CCCCC3)c2O[C@H]1CN(C)C(=O)Nc1cccc2ccccc12,0,0,0
Cc1ccc(-c2ccc([C@H]3[C@H]4CN(S(=O)(=O)c5cccc(C)c5)CCCCN4[C@H]3CO)cc2)cc1,0,0,0
C[C@@H]1CN([C@@H](C)CO)C(=O)c2cc(NS(=O)(=O)c3ccc(Cl)cc3)ccc2O[C@H]1CN(C)Cc1ccccc1,0,0,0
O=C(C[C@H]1C=C[C@@H](NC(=O)NC2CCCCC2)[C@H](CO)O1)NCc1ccccc1,0,-,0
C[C@H](CO)N1C[C@H](C)[C@H](CN(C)S(=O)(=O)c2ccc(Cl)cc2)Oc2c(NS(=O)(=O)c3ccc(Cl)cc3)cccc2C1=O,0,0,0
C[C@H](CO)N1C[C@H](C)[C@H](CN(C)C(=O)CC2CC2)Oc2cc(-c3ccncc3)ccc2S1(=O)=O,0,0,0
C[C@@H](O)C#Cc1ccc2c(c1)O[C@H](CN(C)C(=O)c1ccccc1)[C@@H](C)CN([C@@H](C)CO)S2(=O)=O,0,0,0
Cc1ccccc1S(=O)(=O)N1CC(=O)N2[C@H](C1)[C@@H](c1ccc(C#Cc3ccccc3)cc1)[C@@H]2CO,-82.0,0,-
COc1cccc(CNC(=O)C[C@@H]2C=C[C@@H](NS(=O)(=O)c3ccccc3OC)[C@@H](CO)O2)c1,0,0,0
COc1cccc(C(=O)N2C[C@@H]3[C@H](c4ccccc42)[C@H](CO)N3Cc2ccccc2Cl)c1,0,0,0
C[C@@H]1CCCCO[C@@H](CN(C)S(=O)(=O)c2ccc(F)cc2)[C@H](C)CN([C@H](C)CO)C(=O)c2cc(NS(=O)(=O)c3ccccc3)ccc2O1,0,0,0
COc1ccc(S(=O)(=O)N(C)C[C@H]2OCCCC[C@@H](C)Oc3ccc(NC(=O)NC4CCCCC4)cc3C(=O)N([C@@H](C)CO)C[C@H]2C)cc1,0,0,0
CO[C@@H]1CN(C)C(=O)c2ccc(NC(=O)C3CC3)cc2OC[C@H](C)N(CCc2ccccc2)C[C@@H]1C,0,-,0
COc1ccc(NC(=O)Nc2ccc3c(c2)C(=O)N([C@H](C)CO)C[C@@H](C)[C@@H](CN(C)S(=O)(=O)c2ccc(F)cc2)OCCCC[C@@H](C)O3)cc1,-81.2,0,0
O=C(C[C@H]1CC[C@H]2[C@@H](COC[C@H](O)CN2Cc2ccc3c(c2)OCO3)O1)Nc1ccccc1,0,0,0
Cc1ccc(S(=O)(=O)N(C)C[C@@H]2Oc3ccc(NC(=O)CCN4CCOCC4)cc3C(=O)N([C@@H](C)CO)C[C@@H]2C)cc1,0,0,0
Cc1noc(C)c1S(=O)(=O)Nc1ccc2c(c1)C(=O)N([C@H](C)CO)C[C@@H](C)[C@H](CN(C)S(=O)(=O)c1ccc(F)cc1)O2,0,0,0
COc1ccc(C#Cc2ccc3c(c2)O[C@H](CN(C)C)[C@@H](C)CN([C@H](C)CO)S3(=O)=O)cc1,0,0,0
C[C@@H]1CCCCO[C@@H](CN(C)C(=O)Nc2cccc3ccccc23)[C@H](C)CN([C@@H](C)CO)C(=O)c2cc(NC(=O)C3CCCCC3)ccc2O1,-83.4,0,0
SMILES,Pf Dd2 growth,C diff HTS,Tcruzi prolif
CCCC#Cc1ccc2c(c1)O[C@@H](CN(C)C(=O)NCCC)[C@@H](C)CN([C@H](C)CO)S2(=O)=O,0,0,0
CN(C)C(=O)c1cccc(-c2ccc([C@@H]3[C@H](CO)N4CCCCN(Cc5cccnc5)C[C@@H]34)cc2)c1,0,0,0
Cc1ccc(-c2ccc3c(c2)O[C@@H](CN(C)Cc2cncnc2)[C@@H](C)CN([C@H](C)CO)S3(=O)=O)cc1,0,0,-
O=C(C1CC1)N1CC(=O)N2[C@H](CO)[C@@H](c3ccc(C#CCc4ccccc4)cc3)[C@@H]2C1,-87.5,0,-
C[C@@H]1CN([C@@H](C)CO)C(=O)c2cc(NC(=O)Nc3ccccc3)ccc2O[C@@H]1CN(C)C(=O)Nc1cccc2ccccc12,-91.0,0,0
O=C(N[C@H]1CC[C@H](CCn2cc(Cc3ccccc3)nn2)O[C@H]1CO)c1cnccn1,0,0,0
C[C@H]1CN([C@@H](C)CO)C(=O)c2cc(NC(=O)Nc3ccc(C(F)(F)F)cc3)ccc2O[C@H]1CN(C)C(=O)Nc1cccc2ccccc12,0,0,0
C[C@@H]1CCCCO[C@H](CN(C)Cc2ccncc2)[C@@H](C)CN([C@H](C)CO)C(=O)c2cc(NC(=O)CCCCCC(=O)Nc3ccccc3N)ccc2O1,0,0,-
Cc1noc(C)c1S(=O)(=O)Nc1ccc2c(c1)C(=O)N([C@@H](C)CO)C[C@@H](C)[C@@H](CN(C)S(=O)(=O)c1ccc(Cl)cc1)OCCCC[C@H](C)O2,-92,0,0
C[C@@H]1CN([C@H](C)CO)C(=O)c2cc(NC(=O)CCCN(C)C)ccc2O[C@@H](C)CCCCO[C@@H]1CN(C)S(=O)(=O)c1cn(C)cn1,0,0,0
C[C@H]1CN([C@@H](C)CO)S(=O)(=O)c2ccc(/C=C/c3ccccc3)cc2O[C@H]1CN(C)C(=O)c1ccccc1,?,0,125
N#C[C@@H]1[C@@H](c2ccccc2-c2ccccc2)[C@H](CO)N1C(=O)Cc1ccncc1,0,0,-
C[C@@H]1CCCCO[C@H](CN(C)C(=O)Nc2ccc3c(c2)OCO3)[C@H](C)CN([C@H](C)CO)C(=O)c2cc(NC(=O)Nc3ccc(C(F)(F)F)cc3)ccc2O1,-89,0,0
C[C@@H]1CN([C@H](C)CO)C(=O)Cc2cc(NC(=O)Nc3ccc(F)cc3)ccc2O[C@@H]1CN(C)Cc1ccccc1,0,0,0
COc1ccc(NC(=O)Nc2ccc3c(c2)CC(=O)N([C@@H](C)CO)C[C@H](C)[C@@H](CN(C)Cc2ccc(C(=O)Nc4ccccc4N)cc2)O3)cc1,-88,0,-
C/C=C/c1ccc2c(c1)O[C@H](CN(C)Cc1cncnc1)[C@H](C)CN([C@@H](C)CO)S2(=O)=O,0,0,-
C[C@H]1CCCCO[C@@H](CN(C)C(=O)C2CCCCC2)[C@@H](C)CN([C@@H](C)CO)C(=O)c2cc(NC(=O)c3ccncc3)ccc2O1,-81,0,0
CCCC(=O)Nc1ccc2c(c1)C(=O)N(C)C[C@@H](OC)[C@H](C)CN(Cc1cc(F)ccc1F)[C@H](C)CO2,0,-,0
CCNC(=O)[C@@H]1[C@@H](CO)[C@@H]2Cn3c(ccc(-c4ccccc4F)c3=O)[C@H]1N2CCC(F)(F)F,0,0,0
Cc1noc(C)c1NC(=O)N(C)C[C@H]1OCCCC[C@@H](C)Oc2ccc(NC(=O)c3ccncc3)cc2C(=O)N([C@@H](C)CO)C[C@H]1C,0,0,0

# Assay outcomes from PubChem BioAssay.
